Only a sample is shown. The true hit rate is not given.
B1: il10ra_site1_normal_mot_HHH_b2_03220_af2_000000223_0001_23_40_H_._HHH_b1_05042_0001_0000100015_0000001_0 (protein)
chain: SSSSSRELSEEAWELLREILELIYEGDEERAQELLREVEEIAEEANSFALEYTVRILKEQLSSSS
B2: il10ra_site1_sap_22_mot_690a356816548de866c59e88e666ab0a_0001_1_af2_000000025_0001_1_13_H_._HHH_b1_01796_af2_0001_0000400019_0000001_0_0001_af2pred_0001 (protein)
chain: SSSSDIAEADARQAFKLLEIAHEQNDEELLERALELLEYLARLSNDPEAERLLEEAEKLVGSSSS
B3: il10ra_site1_normal_mot_HHH_b1_01082_af2_000000031_0001_3_19_H_._HHH_b1_06064_0001_0000200007_0000001_0 (protein)
chain: SSSSSYEEVKKLIERIVELLRRGDHEEAEKLIRELEELAEELNNPSLRFVVRLLEEVLERLSSSS
B4: il10ra_site1_sap_17_mot_HHH_b1_03763_000000209_0001_22_38_H_._HHH_b1_06016_0001_0000500017_0000001_0_0001 (protein)
chain: SSSSDDDEELLEAALRIAEQALEAGDPESARLILLAAARIAEELGNEELLEEIRRLLEEIRSSSS
B5: il10ra_site1_normal_mot_HHH_b2_04131_000000071_0001_1_16_H_._HHH_b2_02423_af2_0001_0000200002_0000002_0 (protein)
chain: SSSSSSDEELQRLLHELLRLYLKGDPRVEEVAEELRELAEELNNEVARFIVEAVERRLSSSSSSS
B6: il10ra_site1_sap_21_mot_HHH_b1_05126_000000010_0001_38_52_H_._HHH_b2_05985_af2_0001_0000600013_0000001_1_0001 (protein)
chain: SSSSDLEEEIEKLLEELEELIKEGDRERITELALKIVKLIYEAKNAELLRRLWELVKAFYSSSSS
B7: il10ra_site1_normal_mot_HHH_b1_04771_000000013_0001_40_56_H_._HHH_b1_06413_0001_0000200008_0000001_0 (protein)
chain: SSSSDLDERVSRLSQEVFRLALRGNPEEAEKVVEEAIELAEEANNERALRVLRDLEQVLESSSSS
B8: il10ra_site1_normal_mot_HHH_b1_02997_000000220_0001_39_52_H_._HHH_b1_04476_0001_0000500018_0000001_0_af2pred_dldesign_0_af2pred (protein)
chain: SSSSSSSNEEVVALLRRAMEEPDPEEAKRLAEEALRLAQANNNEILAHTAQLLLEQLESSSSSSS
B9: il10ra_site1_sap_25_mot_HHH_b2_05761_af2_000000185_0001_1_18_H_._HHH_b1_05595_af2_0001_0000200006_0000001_0_0001 (protein)
chain: SSSSDEDERYVELSLRFAEWLLKEGDPEAAKRILEAAREIAERANNEELREELEELLEKIGSSSS
B10: il10ra_site1_normal_mot_3af0db62db2b275566dae2e03bf881fa_0001_000000003_0001_37_50_H_._HHH_b2_06527_0001_0000300018_0000001_0_af2pred_0001 (protein)
chain: SSSSSSDLEQQVRAAIWFAKNIHNPTVRRKALEFALKIAEEINNEELVEEIRELLEQVNSSSSSS
B11: il10ra_site1_normal_mot_3c6ad1a4bc7d4f5cf55cee527202d42a_0001_000000108_0001_32_49_H_._HHH_b2_03602_af2_0001_0000600008_0000001_0_af2pred_dldesign_0_af2pred (protein)
chain: SSSSSDKEYYDALVKYYKEALALGKPEAAEKIALKGAEMRLEGKSLEEFEEKAKEILEEESSSSS
B12: il10ra_site1_sap_23_mot_39ab2cb694c8b9c1dc7e65c0d672c93e_0001_000000036_0001_53_65_H_._HHH_b1_07337_0001_0000100009_0000001_0_0001 (protein)
chain: SSSSDEEYKEVKRLIEEIAEALRNNDEELVRELLEELRELAEEINNPAAEFSLRILEEALNSSSS
B13: il10ra_site1_normal_mot_HHH_b2_00277_af2_000000172_0001_1_17_H_._HHH_eva_0065_0002_0000400034_0000001_0 (protein)
chain: DPEKEKLEEEIREVLERFEKGKIDPEEAKELLSRLAFKAARLGDDEAVELAIRAYAAIHQAEQRS
B14: il10ra_site1_normal_mot_HHH_b2_00033_000000036_0001_41_54_H_._HHH_b1_08598_0001_0000300016_0000002_0 (protein)
chain: SSSSSSSDFQELALRALRLLIKRNDKELFQELWRLVKEIAEHGDPELREELEEFLEEISSSSSSS
B15: il10ra_site1_sap_19_mot_2fa031a62b9321f410fa37cb4b35ac9e_0001_af2_000000160_0001_1_14_H_._HHH_b2_08251_af2_0001_0000200005_0000002_0_0001 (protein)
chain: SSSSSDQEEAVELSLEAFRLALRGDPEEARRVLEEALELAEEAGDERMAKVIRDMLRALSSSSSS
B16: il10ra_site1_normal_mot_HHH_b2_00475_000000107_0001_44_57_H_._HHH_b2_01638_af2_0001_0000200008_0000002_0 (protein)
chain: SSSSEEEQRVAELLFRALRLLAEGNPEEAEKVVEEAQKLAEENNDEELRKYVEILRHFIESHSSS
B17: il10ra_site1_sap_16_mot_8756ee2cf497b5429c717dfc0c0bcfd6_0001_000000186_0001_1_13_H_._HHH_b1_03338_0001_0000100002_0000003_0_0001 (protein)
chain: SSSSTLEWSVKFMLEIVEELLERGDKEKAEHLLEALLRHLKEAGDPELLREVEELLEEVRKSSSS
B18: il10ra_site1_normal_mot_HHH_b2_02116_af2_000000165_0001_41_55_H_._HHH_b1_06457_0001_0000100001_0000001_0 (protein)
chain: SSSDHERAVELLLRAAEIAFERGNPHQARAAIRLAREIAERINDEELEELVEEVERRLEESSSSS
B19: il10ra_site1_sap_14_mot_HHH_b1_08411_af2_000000053_0001_1_20_H_._HHH_b1_08108_0001_0000200028_0000001_0_0001 (protein)
chain: SSSSSSDEYREAYELIEEAFHIEDEEEARELLEEAKELAERAGNWALRFAIQLLLEDLSSSSSSS
B20: il10ra_site1_sap_24_mot_HHH_b1_06912_af2_000000235_0001_1_15_H_._HHH_b1_04651_0001_0000100003_0000001_0_0001 (protein)
chain: SSSSDQELYRKVEELIEEAIELQRRGNPEEARRLLEELLEELEELNNPNMLYNVRHLLKAISSSS
B21: il10ra_site1_sap_19_mot_HHH_b1_05021_af2_000000167_0001_42_56_H_._HHH_b1_02196_0001_0000400015_0000002_0_0001 (protein)
chain: SSSSDAEEYLREVAVELLELFREGDPEKAEELLEEAREFLEEKGNRELVRMIEFQFRASEWSSSS
B22: il10ra_site1_normal_mot_HHH_b1_02397_af2_000000085_0001_39_57_H_._HHH_b1_03194_0001_0000100004_0000002_0 (protein)
chain: SSSSSSDVEELLERLEELLEEGNHEEAARLLQEALRHAFRNSDPELLKELHEFAKRLASSSSSSS
B23: il10ra_site1_sap_15_mot_HHH_b1_03531_000000273_0001_41_54_H_._HHH_b2_00993_0001_0000200012_0000001_0_0001_af2pred_0001 (protein)
chain: SSSSTEEEIRELLEEVEELIERGNNHEAAKLLKKLAELISELNNDELLKELRELAQLVIRVSSSS
B24: il10ra_site1_normal_mot_HHH_b1_06789_af2_000000041_0001_1_20_H_._HHH_b2_03029_0001_0000300011_0000002_0 (protein)
chain: SSSSSAEYLVRQALKAAKRLYEQGDPERAKEAIEIAENLARNANNPELEKLVEEFAEELENSSSS

Biological target: il10ra, Q13651
Sequence (Q13651 whole entry): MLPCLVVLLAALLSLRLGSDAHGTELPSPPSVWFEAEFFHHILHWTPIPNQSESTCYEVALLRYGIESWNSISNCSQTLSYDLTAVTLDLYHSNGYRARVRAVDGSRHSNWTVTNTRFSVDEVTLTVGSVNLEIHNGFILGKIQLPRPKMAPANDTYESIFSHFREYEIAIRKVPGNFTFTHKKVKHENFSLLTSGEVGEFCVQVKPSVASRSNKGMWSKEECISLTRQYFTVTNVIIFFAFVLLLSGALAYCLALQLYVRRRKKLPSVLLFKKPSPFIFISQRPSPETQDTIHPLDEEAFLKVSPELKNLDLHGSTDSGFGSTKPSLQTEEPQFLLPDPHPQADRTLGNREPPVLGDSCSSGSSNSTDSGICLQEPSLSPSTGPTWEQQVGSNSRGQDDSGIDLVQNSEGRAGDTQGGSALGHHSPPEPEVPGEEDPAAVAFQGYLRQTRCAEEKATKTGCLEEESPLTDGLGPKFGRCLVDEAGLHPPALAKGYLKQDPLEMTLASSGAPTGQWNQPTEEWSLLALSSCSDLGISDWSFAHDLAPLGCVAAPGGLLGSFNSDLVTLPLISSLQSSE
Assay: yeast display titration

Apparent Kd, inactive:
B1 no binding seen
B2 no binding seen
B3 no binding seen
B4 no binding seen
B5 no binding seen
B6 no binding seen
B7 no binding seen
B8 no binding seen
B9 no binding seen
B10 no binding seen
B11 no binding seen
B12 no binding seen
B13 no binding seen
B14 no binding seen
B15 no binding seen
B16 no binding seen
B17 no binding seen
B18 no binding seen
B19 no binding seen
B20 no binding seen
B21 no binding seen
B22 no binding seen
B23 no binding seen
B24 no binding seen

From paper PMC10163288
